Test results: PubChem BioAssay (Tox21)
“And” between values parts separate entries of the source, which are not always exact repeats. Equal values may be shown once. Unmarked numbers belong to inactive results. Records with an inconclusive call do not appear. Where a call stands in place of a potency, no number is given. The source made the active and inactive calls. Unless noted, the call rests on the fitted dose curve; in most records, active means well fitted curve in the direction sought with a large enough effect in the repeat runs; inconclusive means weak or mixed curves; inactive means no such curve, though single readings can be large; an effect the other way counts as inactive or inconclusive.

Columns and labels:
[1] = A CellTox Green Cytotoxicity Assay to monitor cytotoxicity in HEK293 cells - 32 hour (AID 1224881); further: nearly all actives have a fitted effect of over 40% in size; further: potency means the concentration at half of the fitted maximal effect
How it was run: (§1)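 Fluorescence intensity, read at 0, 8, 16, 24, 32 and 40 h of compound treatment, reflected dye binding to DNA of dead HEK293 cells; compounds (23 nL, DMSO) were added 5 h after plating cells with reagent.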

[2] = A CellTox Green Cytotoxicity Assay to monitor cytotoxicity in HepG2 cells - 0 hour (AID 1224882); further: nearly all actives have a fitted effect of over 35% in size
How it was run: (§2)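 Using 1536-well format, dye-containing HepG2 suspension was seeded, allowed 5 h at 37 C/5% CO2, dosed by pintool with compounds, positive and negative controls, and imaged for fluorescence across 40 h.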

[3] = A CellTox Green Cytotoxicity Assay to monitor cytotoxicity in HepG2 cells - 32 hour (AID 1224883); further: nearly all actives have a fitted effect of over 50% in size; further: potency means the concentration at half of the fitted maximal effect
How it was run: as §2

[4] = A CellTox Green Cytotoxicity Assay to monitor cytotoxicity in HEK293 cells - 8 hour (AID 1224884); further: nearly all actives have a fitted effect of over 35% in size
How it was run: as §1

[5] = qHTS RealTime-Glo MT Cell Viability Assay in HepG2 cells - 16 hour (AID 1224885); further: nearly all actives have a fitted effect of over 50% in size
How it was run: (§3)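 Viability was tracked continuously by NanoLuc luminescence from prosubstrate reduced by living HepG2 cells, at successive time points over 40 h of compound exposure. Cells with reagent were preincubated 5 h at 37 °C before compound addition.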

[6] = qHTS RealTime-Glo MT Cell Viability Assay in HEK293 cells - 8 hour (AID 1224887); further: top concentration of the series differs between compounds; nearly all actives have a fitted effect of over 50% in size
How it was run: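 Viable HEK293 cells reduce a cell-permeant prosubstrate; the product diffuses out and is consumed by NanoLuc in the medium to give light. Compounds went in after a 5 h incubation and plates were read over the treatment course.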

[7] = A CellTox Green Cytotoxicity Assay to monitor cytotoxicity in HEK293 cells - 16 hour (AID 1224888); further: nearly all actives have a fitted effect of over 35% in size
How it was run: as §1

[8] = qHTS RealTime-Glo MT Cell Viability Assay in HepG2 cells - 0 hour (AID 1224889); further: nearly all actives have a fitted effect of over 50% in size
How it was run: as §3

[9] = A CellTox Green Cytotoxicity Assay to monitor cytotoxicity in HepG2 cells - 8 hour (AID 1224890); further: nearly all actives have a fitted effect of over 45% in size
How it was run: as §2

[10] = qHTS assay to identify small molecule antagonists of the estrogen receptor alpha (ER-alpha) signaling pathway using the BG1 cell line in the presence of 0.1 nM 17-beta-estradiol - cell viability counter screen (AID 1259241); further: nearly all actives have a fitted effect of over 40% in size
How it was run: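 Viability in VM7Luc4E2 cells after 22 hr compound exposure under 0.1 nM 17beta-estradiol stimulation, by CellTiter-Fluor.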

[11] = qHTS assay to identify small molecule antagonists of the androgen receptor (AR) signaling pathway using the MDA cell line in the presence of 0.5 nM R1881 - cell viability counter screen (AID 1259242); further: nearly all actives have a fitted effect of over 45% in size
How it was run: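 Viability of MDA-kb2 cells was multiplexed with the luciferase AR readout; after 16 hr with compounds and R1881 at 0.5 nM final, CellTiter-Fluor fluorescence was recorded.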

[12] = qHTS assay to identify small molecule HDAC inhibitors (AID 1259364);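 further: wild-type HCT-116 cells with endogenous class I/II HDAC activity; top concentration of the series differs between compounds; nearly all actives have a fitted effect of over 45% in size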
How it was run: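 Read-out: luminescence of HDAC-Glo I/II reagent, 30 min RT, reflecting class I/II deacetylase activity in whole HCT-116 cells pre-exposed 2 h to DMSO-dissolved compounds.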

[13] = qHTS assay to identify small molecule HDAC inhibitors - cell viability counter screen (AID 1259365)
How it was run: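 Cytotoxicity was gauged in wild-type HCT-116 cells after a brief 2hr treatment with DMSO-dissolved compounds at 37C and 5% CO2, using CellTiter-Glo luminescence developed for 30min at room temperature.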

[14] = qHTS assay to identify small molecule agonists of the sonic hedgehog signaling (Shh) pathway - cell viability counter screen (AID 1259366); further: nearly all actives have a fitted effect of over 50% in size; further: potency means the concentration at half of the fitted maximal effect
How it was run: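 Stable Gli1-Luc NIH/3T3 clone, 2,000 cells/well. Compound exposure 24hr at 37C. Read-out: CellTiter-Fluor fluorescence.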

[15] = qHTS assay to identify small molecule antagonists of the sonic hedgehog signaling (Shh) pathway - cell viability counter screen (AID 1259367); further: nearly all actives have a fitted effect of over 55% in size; further: potency means the concentration at half of the fitted maximal effect
How it was run: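 Using CellTiter-Fluor, viability of Gli1-Luc reporter 3T3 cells is read by fluorescence in the wells used for the Shh luciferase assay. Treatment lasts 23 hr with conditioned medium, then reagent 1 hr at 37C.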

[16] = qHTS assay to identify small molecule agonists of the sonic hedgehog signaling (Shh) pathway (AID 1259368; calls by dose curve;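 further: NIH/3T3-derived 3T3Gli1-Luc cells carrying a stable Gli1-driven firefly luciferase reporter; series mostly up to about 92 µM; nearly all actives have a fitted effect of over 15% in size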)
How it was run: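 A Gli1 transcriptional response element controlled firefly luciferase in 3T3Gli1-Luc cells. Compounds and a positive control were added 4 hr after plating, and cells were incubated a further 24 hr at 37 C before luminescence detection.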

[17] = qHTS RealTime-Glo MT Cell Viability Assay in HEK293 cells - 24 hour (AID 1224886)
How it was run: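 Viability tracked continuously by luminescence as live cells reduce a prosubstrate for NanoLuc; HEK293 cells preincubated 5 h, compound-treated at 37 C, and read at 0, 8, 16, 24, 32 and 40 h.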

[18] = target: Androgen receptor (Homo sapiens) (UniProt P10275); experiment: qHTS assay to identify small molecule antagonists of the androgen receptor (AR) signaling pathway using the MDA cell line in the presence of 0.5 nM R1881 (AID 1259243); further: nearly all actives have a fitted effect of over 50% in size
How it was run: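 Reporter cells cultured without CO2 receive test chemicals, then 0.5 nM R1881 final; after 16 hr at 37C, ONE-Glo is added and light output recorded.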

[19] = target: Estrogen receptor (Homo sapiens) (UniProt P03372); experiment: qHTS assay to identify small molecule antagonists of the estrogen receptor alpha (ER-alpha) signaling pathway using the BG1 cell line in the presence of 0.1 nM 17-beta-estradiol (AID 1259244); further: nearly all actives have a fitted effect of over 50% in size
How it was run: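 Estradiol at 0.1 nM (final) stimulates the endogenous ER-alpha of VM7Luc4E2 cells carrying an ERE-driven luciferase; compounds are co-incubated 22 h at 37C and luciferase output quantified by luminescence.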

[20] = qHTS assay to identify small molecule phospholipidosis (PLD) inducers (AID 1259344; active means well fitted curve in the direction sought with a large enough effect; an effect the other way counts as inactive or inconclusive)
How it was run: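 Fluorescent phospholipid staining (LipidTOX Red) measured by automated microscopy in fixed HepG2 cells after 24 h treatment; nuclei counterstained with Hoechst 33342; amiodarone as reference inducer.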

Estrogen receptor (Homo sapiens), sequence (P03372 whole entry, looked up): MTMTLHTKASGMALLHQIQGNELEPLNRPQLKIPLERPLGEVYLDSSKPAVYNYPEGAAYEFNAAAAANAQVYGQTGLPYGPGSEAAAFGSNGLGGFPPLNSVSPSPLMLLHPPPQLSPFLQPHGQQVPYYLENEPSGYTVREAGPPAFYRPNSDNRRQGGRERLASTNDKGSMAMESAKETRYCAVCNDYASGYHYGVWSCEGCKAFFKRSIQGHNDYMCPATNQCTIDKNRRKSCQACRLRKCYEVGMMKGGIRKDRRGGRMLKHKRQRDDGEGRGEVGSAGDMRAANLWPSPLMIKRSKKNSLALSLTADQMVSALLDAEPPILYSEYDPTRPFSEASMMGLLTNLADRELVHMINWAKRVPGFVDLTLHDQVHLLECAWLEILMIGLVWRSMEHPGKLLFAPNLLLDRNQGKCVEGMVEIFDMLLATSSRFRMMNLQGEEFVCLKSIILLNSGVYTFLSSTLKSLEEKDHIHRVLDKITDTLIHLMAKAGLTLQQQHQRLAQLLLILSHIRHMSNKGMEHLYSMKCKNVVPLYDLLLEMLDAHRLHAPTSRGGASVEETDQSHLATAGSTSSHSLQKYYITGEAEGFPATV
Androgen receptor (Homo sapiens), sequence (P10275 whole entry, looked up): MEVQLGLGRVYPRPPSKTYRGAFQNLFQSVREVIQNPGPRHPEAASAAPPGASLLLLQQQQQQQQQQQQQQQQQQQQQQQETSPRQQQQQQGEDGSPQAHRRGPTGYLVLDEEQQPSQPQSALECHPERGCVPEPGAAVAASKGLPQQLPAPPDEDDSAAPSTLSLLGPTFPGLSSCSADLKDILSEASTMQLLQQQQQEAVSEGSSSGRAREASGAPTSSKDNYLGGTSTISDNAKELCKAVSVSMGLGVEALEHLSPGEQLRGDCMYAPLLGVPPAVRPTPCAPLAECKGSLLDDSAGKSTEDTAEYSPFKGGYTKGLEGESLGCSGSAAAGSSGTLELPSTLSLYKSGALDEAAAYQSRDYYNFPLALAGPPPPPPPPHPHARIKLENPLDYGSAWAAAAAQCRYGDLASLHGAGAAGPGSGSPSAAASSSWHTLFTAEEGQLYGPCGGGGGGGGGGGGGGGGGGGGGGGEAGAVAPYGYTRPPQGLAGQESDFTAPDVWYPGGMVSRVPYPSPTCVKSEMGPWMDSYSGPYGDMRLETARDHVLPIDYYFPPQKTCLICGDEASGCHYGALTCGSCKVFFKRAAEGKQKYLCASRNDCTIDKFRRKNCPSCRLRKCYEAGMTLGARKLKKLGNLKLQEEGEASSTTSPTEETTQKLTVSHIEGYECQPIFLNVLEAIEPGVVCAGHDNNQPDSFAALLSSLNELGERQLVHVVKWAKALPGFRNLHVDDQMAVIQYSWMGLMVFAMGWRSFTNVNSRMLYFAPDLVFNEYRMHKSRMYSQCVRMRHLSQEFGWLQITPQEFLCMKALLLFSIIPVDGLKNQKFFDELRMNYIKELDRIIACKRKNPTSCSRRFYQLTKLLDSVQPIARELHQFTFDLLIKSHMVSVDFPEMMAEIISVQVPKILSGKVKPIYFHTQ

Structure (SMILES)	Potency [1]	Potency [2]	Potency [3]	Potency [4]	Potency [5]	Potency [6]	Potency [7]	Potency [8]	Potency [9]	Potency [10]	Potency [11]	Potency [12]	Potency [13]	Potency [14]	Potency [15]	Potency [16]	Potency [17]	Potency [18]	Potency [19]	Potency [20]
[Cd+2].[Cl-].[Cl-]	44 µM (active) and 15.5 µM (active)	inactive	22.1 µM (active) and 24.5 µM (active)	inactive	inactive	inactive	inactive	inactive	inactive	inactive	inactive	inactive	inactive	4.9 µM (active) and 10.9 µM (active)	3.89 µM (active) and 9.69 µM (active)	inactive	–	–	–	–
N#CCCO	inactive	inactive	inactive	inactive	–	inactive	inactive	inactive	inactive	inactive	inactive	inactive	inactive	inactive	inactive	inactive	inactive	inactive	inactive	–
CN(C)CCc1c[nH]c2ccc(O)cc12	inactive	inactive	inactive	inactive	–	inactive	inactive	inactive	inactive	inactive	inactive	inactive	inactive	–	59.7 µM (active)	inactive	inactive	inactive	–	inactive
N#C/C=C/C#N	inactive	inactive	inactive	inactive	inactive	–	inactive	–	inactive	inactive	inactive	–	inactive	–	inactive	inactive	–	–	inactive	–
Cc1cc(C)c(C2=C(OC(=O)CC(C)(C)C)C3(CCCC3)OC2=O)c(C)c1	inactive	inactive	inactive	inactive	–	inactive	inactive	inactive	inactive	inactive	inactive	inactive	inactive	inactive	inactive	inactive	inactive	–	inactive	–
CC(C)[C@H](C(=O)O[C@H](C#N)c1cccc(Oc2ccccc2)c1)c1ccc(Cl)cc1	inactive	inactive	inactive	inactive	inactive	–	inactive	inactive	inactive	inactive	inactive	inactive	inactive	–	inactive	inactive	–	–	–	–
CC(C)(COCC1CO1)COCC1CO1 (configuration not stated)	inactive	inactive	inactive	inactive	–	inactive	inactive	inactive	inactive	inactive	inactive	inactive	inactive	inactive	inactive	inactive	inactive	–	inactive	–
